Screening data from PubChem.
The list is a sample of the results.
aSyn 5UTR act = Activators via SNCA 5'UTR binding, MLPCN; alpha-synuclein 5'UTR reporter, activators screen; activity score, % (tested at 7.5 µM), hits read low; 7.1% of 300,000 active; AID 1814, 2009; in the data active = activity score below about -60%
Numbers stand for hits; – = inactive.

SMILES | aSyn 5UTR act
CCC(=O)Nc1nc2ccccc2n1Cc1ccc(Cl)cc1 | –
O=C(CCCN1C(=O)S/C(=C\c2ccccc2)C1=O)NNC(=O)c1ccccc1O | –
Cc1ccc(C(=O)NC2=NCCS2)cc1Cl | -110
c1cnc2ccc(-c3ccc4ncccc4c3)cc2c1 | -84
CC(C)=CC(=O)NCCc1ccccc1 | -64
CN(C)c1ccc(/C=C/C(=O)c2ccccc2)cc1[N+](=O)[O-] | -195.0
NC(=O)c1c(NC(=O)c2ccco2)sc2c1CCC2 | -277
COCCN=C1Sc2nc3ccc(C)cc3cc2CN1Cc1ccco1 | -68
O=[N+]([O-])c1cccc(NN=Nc2ccccc2)c1 | -129
Cc1ccc(C(=O)Cn2c(=N)n(N)c3ccccc32)cc1 | -166
O=C(/C=C/c1ccccc1)NCCC1=CCCCC1 | -194
CC(=O)Cn1nnc2sc3c(c2c1=O)CCC(C(C)(C)C)C3 (centres undefined) | -113
CCCOc1ccc(C(=O)NC(=S)Nc2nc3ccccc3s2)cc1 | -247
COc1cc(/C=C(\C#N)c2nc3ccccc3[nH]2)ccc1OC(=O)c1ccco1 | -174.2
Cc1cccc(NC(=O)COc2ccc(Br)cc2/C=N/O)c1 | -167
Cc1csc(NC(=O)COc2ccc3c(C)cc(=O)oc3c2)n1 | -62
COc1ccc(F)cc1CN1CCN(c2ncnc3scc(-c4ccccc4)c23)CC1 | –
c1ccc2[nH]c(SCc3cn4ccccc4n3)nc2c1 | -61.7
COc1cc(C=C(c2nc3ccccc3s2)c2nc3ccccc3s2)cc(OC)c1O | -98.0
Cc1ccc(NC(=O)c2ccc(=O)[nH]n2)cc1C | -102.5
COc1cc(/C=N/Nc2nc3ccccc3s2)ccc1OC(=O)c1ccccc1F | -387
CC(/C=N/NC(=O)c1ccccn1)=C\c1ccco1 | -74.7
CCCCN1/C(=C/c2ccc3ccccc3[n+]2CC)Sc2ccccc21 | –
O=C(N/N=C/c1ccc[nH]1)c1ccc(COc2cccc3cccnc23)cc1 | –
COc1ccc(CCCC(=O)Nc2ccccc2F)cc1 | -118.1
SMILES | aSyn 5UTR act
COc1nc(C)nc2c1sc1nc3c(cc12)COC(C)(C)C3 | -145
CN(c1ccc(C(=O)Nc2ccc3c(c2)OCO3)cc1)S(C)(=O)=O | -103
O=C(Nc1ccncc1)c1cc(-c2cccc(Br)c2)nc2ccccc12 | –
c1ccc2[nH]c(-c3ccc4c(c3)OCO4)nc2c1 | –
O=C1NC(=O)/C(=C\c2ccc(OCc3cccc(C(=O)O)c3)c(Cl)c2)N1 | –
Cc1ccc2nc(-c3ccc(NC(=O)CSc4nc(N)cc(=O)[nH]4)cc3)sc2c1 | -177
O=C1c2cccc3c(N4CCCCC4)ccc(c23)C(=O)N1c1cccc(O)c1 | -78
Cc1ccc(SCC(=O)c2c(C)nc3ccccn23)cc1 | -85.1
COc1ccc(NC(=O)NC(=O)c2ccccc2)cc1 | -221
Cn1cccc1C(=O)OCC(=O)Nc1ccc2c(c1)CCC2 | -138
COCCNC(=O)/C(C#N)=C/c1ccc(OCc2ccc(F)cc2)cc1 | -73.4
O=C(N/N=C/c1ccc2ccccc2c1)c1ccc(COc2ccc3c(c2)CCC3)o1 | -72
CSc1ccc(CNc2ccc(Cl)cc2)cc1 | -114.1
O=[N+]([O-])c1ccc(N=NNc2ccccc2)cc1 | -139
Cn1nccc1C(=O)Nc1ccc2c(c1)OCO2 | -115
CCOC(=O)N/N=C1\CCc2ccccc21 | -102
CC(C)c1ccc(NC(=O)c2snc3ccc(Cl)cc23)cc1 | -369
O=C1/C(=C/c2ccccc2)CCC1C1CCCC1 (centres undefined) | -73
Clc1ccc2c(c1)C1OCCC1C(c1ccco1)N2 (centres undefined) | -125.2
CC(=O)NCCc1nc2cc(NC(=O)c3ccc(Cl)cc3)ccc2n1C | -98
O=C(Nc1ccccc1Cl)c1cccc(COc2cc(Cl)ccc2Cl)c1 | -120
Cn1ccsc1=NC(=O)c1cccc(OC(F)F)c1 | -127.9
COc1ccc(-c2cc3ncc(C(C)=O)c(C)n3n2)cc1 | -137
Nc1nc(CSC(=S)N2CCOCC2)nc(Nc2ccccc2)n1 | -131
O=C(O)CCCN1C(=O)/C(=C\c2ccc(-c3nc4ccccc4s3)o2)SC1=S | -83
SMILES | aSyn 5UTR act
CCOc1ccc(N(CC(=O)NCc2ccccc2OC)S(C)(=O)=O)cc1 | -90.4
Nc1cccc2nc3ccccc3cc12 | –
Cc1cccc(CSc2nnc(-c3ccccn3)n2N)c1 | -69.3
O=C(NCCc1ccccc1)C(=O)NCC1CCCO1 (centres undefined) | -64
CN(CC(=O)Nc1cccc(F)c1)C(=O)CCCNC(=O)c1ccc(Cl)cc1 | -91
COc1ccc(CC(=O)NCc2ccccc2)cc1 | -154
CN(C)CCCN(C(=O)c1ccc2c(c1)CCCC2)c1nc2ccc(F)cc2s1 | -156.7
Cc1csc(SCC(=O)Nc2ccc3c(c2)OCCO3)n1 | -67
CSc1ccccc1NC(=O)COc1ccccc1Cl | -64.8
Oc1cccc2ccc(/C=C/c3c(F)cccc3Cl)nc12 | -114
CSC1=NSC2=NC(=O)/C(=C\c3cccs3)C(=N)N12 | -199
COc1ccc(S(=O)(=O)n2ccc(-c3cnc(-c4ccccc4)s3)n2)cc1 | -140
Cc1c(C(=O)NCc2ccccn2)oc2ccc(Br)cc12 | -131
c1ccc(OCCOc2ccccc2-c2nnco2)cc1 | -64
COc1cc(NC(=S)N2CCOCC2)c(OC)cc1Cl | -211
Cc1ccc(NC(=O)C2C3CCCCC32)cc1[N+](=O)[O-] (centres undefined) | -99
COc1cccc(NC(=O)c2oc3ccccc3c2NC(C)=O)c1 | -121
COC(=O)c1c(NC(=O)c2cccnc2)sc(C(=O)N(C)C)c1C | -84
CC(=O)Nc1ccccc1C(=O)C(=O)Nc1ccc(Cl)cc1 | -106
NNC(=O)c1[nH]c2ccccc2c1-c1ccccc1 | –
OCC1CCCN(C(=S)Nc2ccc(Nc3ccccc3)cc2)C1 (centres undefined) | -130
Oc1c(Br)cc(C2N=C(c3ccccc3)NO2)cc1Br (centres undefined) | -65
Cc1ccc(NC(=O)c2c(Cl)nc3ccccn23)cc1 | -153
O=C(CSc1ncnc2sc3c(c12)CCCC3)c1ccccc1 | -76.9
O=C(COc1ccc(F)cc1Br)N1CCc2ccccc21 | -86
SMILES | aSyn 5UTR act
O=C(Nc1ccc(Cl)cc1)c1ccc2nsnc2c1 | -202
COc1ccc(/C=N/NC(=O)c2cccs2)c2ccccc12 | -62
S=C(Nc1cccnc1)Nc1cccc2cnccc12 | –
Cc1ccc(C(=O)CNc2ccc(Br)cc2)cc1 | -71
CCOc1cccc(C(=O)Nc2cccc(C(C)=O)c2)c1 | -151
Cc1ccc(Nc2ccc([N+](=O)[O-])cn2)cc1Cl | -93
CCOC(=O)c1sc2nc(NC(=O)C3CC3)sc2c1C | -201.3
COc1ccc(Oc2ccc(C(F)(F)F)cc2N)cc1 | -68
CSc1cccc(NC(=S)Nc2cc(C)ccc2C)c1 | -139
CCc1ccc(C(=O)COC(=O)c2n[nH]c3ccccc23)cc1 | -129
O=[N+]([O-])c1cccnc1NCCc1ccccc1 | -159
Cc1ccc(C(=O)N(C)c2ccc(OCC(=O)N3c4ccc(C)cc4C4CN(C)CCC43)cc2)cc1 (centres undefined) | -86
CCOC(=O)c1ccc(NC(=O)c2n[nH]c(=O)c3ccccc23)cc1 | -90
Cc1cc(NC(=O)c2ccccc2)ncc1NC(=O)c1ccco1 | -115.3
NC(=O)c1ccsc1NC(=O)c1coc2ccccc2c1=O | -156
COc1ccc(-c2cc3ncc(-c4ccccc4)c(N)n3n2)cc1 | -96
c1ccc2[nH]c(SCc3cscn3)nc2c1 | -104
CC(=O)CSc1ccc(-c2nc3cc(C)c(C)cc3[nH]2)cn1 | –
